This is part of a sample that, as a whole, favours compounds with a hit. Of some 83,000 tested, about 20% had one in any assay.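 96-well plates, one dose, 48 hours. Percent growth reported; active if below 10.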 Values without a mark were called inactive. Active and inactive are the calls of the source.
Tested on: M14 melanoma
Assay: NCI-60 one-dose screen, 48 h (100 = growth as untreated, 0 = no growth, -100 = all killed)
Conditions: 10 µM unless noted

| Structure (SMILES) | growth |
| --- | --- |
| COc1cc(/C=C\c2cc(OC)c(OC)c(OC)c2)cc(N/C=C\C(=O)c2cc(OC)c(OC)c(OC)c2)c1OC | 2.89% (active) |
| N#C[S-].[Au+].c1ccc(CN2[CH-]N(Cc3ccccc3)C(c3ccccc3)=C2c2ccccc2)cc1 | 15.8% |
| O=[N+]([O-])c1ccc(OP(=O)(CCl)N(CCCl)CCCl)cc1 (stereo not drawn) | 98.6% |
| O=C1CC2(CC3(Cl)C(Cl)=C(Cl)C2(Cl)C3(Cl)Cl)C(=O)O1 (stereo not drawn) | 95.4% |
| COc1cc2c(cc1OCCCCCn1c(-c3ccco3)nc3ccccc31)N=C[C@@H]1CCCN1C2=O | -23% (active) |
| O=C(O)c1ccc([S-])cc1.[Au+].c1ccc(CN2[CH-]N(Cc3ccccc3)C(c3ccccc3)=C2c2ccccc2)cc1 | -48.1% (active) |
| N#C[Se]Cc1cc(-c2ccccc2)n(-c2ccc(S(N)(=O)=O)cc2)n1 | -62.2% (active) |
| COc1cc2c(cc1OCCCCn1c(-c3cccs3)nc3ccccc31)N=C[C@@H]1CCCN1C2=O | -46.2% (active) |
| COc1ccc(/C=C\c2cc(OC)c(OC)c(OC)c2)cc1OCC(=O)Nc1nc2ccc(F)cc2s1 | 51.9% |
| O=C(Nc1ccc([N+](=O)[O-])cc1)C(Cl)(Cl)Cl | 94.1% |
| C[CH2][Sn]([Cl])([Cl])[CH2]C.Oc1ccccc1C=NCCN=Cc1ccccc1O | 112% |
| C[N+]12CN3CN(CN(C3)C1)C2 | 103% |
| C[C@]12CC[C@@H]3c4ccc(Oc5nc(N6CC6)nc(N6CC6)n5)cc4CC[C@H]3[C@@H]1CCC2=O | 44.7% |
| c1ccc(COc2ccc3[nH]cc(CCN(Cc4ccccc4)Cc4ccccc4)c3c2)cc1 | 98.6% |
| [Au+].[N-]=C=O.c1ccc(CN2[CH-]N(Cc3ccccc3)C(c3ccccc3)=C2c2ccccc2)cc1 | 81.3% |
| CC1=C(CCCNS(C)(=O)=O)C2=C(C)C3(CC3)[C@@](C)(O)C(=O)C2=C1 | -51.3% (active) |
| C[C@]12CC[C@H]3[C@@H](CC[C@]4(O)C[C@@H](O[C@@H]5O[C@H](CO)[C@@H](O[C@@H]6OC[C@@H](O)[C@H](O)[C@H]6O)[C@H](O)[C@H]5O)CC[C@]34C=O)[C@@]1(O)CC[C@@H]2C1=CC(=O)OC1 | 23.8% |
| CN1C(=O)N[C@H]2[C@@H]3NC(=O)c4ccc(Br)n4[C@@H]3C[C@]21O | -70.8% (active) |
| COC1OC(CO)C(O)C(O)[CH]1[Hg][O]C(C)=O (stereo not drawn) | 93.7% |

| Structure (SMILES) | growth |
| --- | --- |
| OCc1ccc2c(c1)OCO2 | 103% |
| Nc1nnnc2nc[nH]c12 | -35.4% (active) |
| CC1CCCC(C[N+](C)(C)C)C1=O (stereo not drawn) | 101% |
| CNC(=O)Oc1cccc(C(F)(F)F)c1 | 101% |
| COc1cc2c(cc1OCCCn1c(-c3ccccn3)nc3ccccc31)N=C[C@@H]1CCCN1C2=O | 10.5% |
| CCCCCCCOC(C(=O)OCCN(CC)CC)(c1ccccc1)c1ccccc1 | 90.5% |
| CC(=O)OCC1O[C@@H]([S-])C(OC(C)=O)[C@H](OC(C)=O)[C@@H]1OC(C)=O.[Au+].c1ccc(CN2[CH-]N(Cc3ccccc3)C(c3ccccc3)=C2c2ccccc2)cc1 | 48.5% |
| COc1ccc(C(=O)c2sc3nc4c(cc3c2N)N2CCC4CC2)cc1OC | 109% |
| CC(CC1CCCCC1)NCc1ccccc1 (stereo not drawn) | 90.2% |
| COc1ccc(/C=C\c2cc(OC)c(OC)c(OC)c2)cc1OCC(=O)Nc1nc2ccc(C(F)(F)F)cc2s1 | 22.3% |
| O=C1CCC2(O)[C@@H]3Cc4ccc(O)c5c4[C@]2(CCN3Cc2ccoc2)C1O5 (stereo partly drawn) | 100% |
| C/C(=C\c1cc(C(F)(F)F)nn1CCNC(=O)OC(C)(C)C)[C@@H]1C[C@@H]2O[C@]2(C)CCC[C@H](C)[C@H](O)[C@@H](C)C(=O)C(C)(C)[C@@H](O)CC(=O)O1 | 50.1% |
| CC(C)CCC(=O)O[C@H]1CC[C@H]2[C@@H]3CCC4=CC(=O)CC[C@]4(C)[C@H]3CC[C@]12C | 98.9% |
| ClCCN(CCCl)Cc1ccc(Nc2ccnc3cc(Cl)ccc23)cc1 | 49.7% |
| COc1cc(NC(C)CCCNC2CN3CCC2CC3)c2ncccc2c1 (stereo not drawn) | 51.2% |
| C=CCCCN=C=S | 60.9% |
| CCN(CC)CCOC(=O)C(OC(C)C)(c1ccccc1)c1ccccc1 | 110% |
| CCC1(C(C)C)C(=O)NC(=S)NC1=O | 106% |
| CC[C@]12C=CCN3CC[C@]4(C(=C(C(=O)OC)C1)Nc1cc(OC)c(OC(C)=O)cc14)[C@@H]32 | 13.9% |
